An excerpt weighted towards active compounds, which were near 2.3% of everything screened.
Mm-Cpn inhibitor – Inhibitors of TCP-1 ring complex (TRiC) of Methanococcus maripaludis (MmCpn): qHTS; Chaperonin Mm-Cpn (Methanococcus maripaludis); purified Mm-Cpn ATPase, ADP Transcreener TR-FRET; Potency, µM (highest dose often 76.9 µM), usual class: inhibitors; 330,000 compounds, 0.031% hits; further: nearly all actives have a fitted effect of over 80% in size
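Eu-cryptate anti-ADP/ADP-d2 competition gives a ratio inversely related to ADP. Enzyme at 25 nM was pre-exposed to compound for 10 min, then given 10 uM ATP for 30 min, 37°C throughout.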
aSyn rescue – qHTS of alpha-syn Inhibitors; Yeast expressing alpha-synuclein, growth rescue, BacTiter-Glo, 24 h; Potency, µM (series often up to 46.1 µM), actives largely listed as activators; 370,000 compounds, 0.14% hits; further: nearly all actives have a fitted effect of over 65% in size
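Rescue of yeast growth: cells expressing toxic alpha-synuclein, induced in galactose at OD600 0.02, incubated with compound 24 h at 30 C. ATP luminescence quantified growth; inhibitors of toxicity appear as activators.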
CCT chaperon mod – High-Throughput Screening for Modulators of Cytosolic Chaperonin Activity; activity change, % (concentration not given with the values), hits read low; AID 651819, 2012; 360,000 compounds, 0.3% hits; purified chaperonin ATPase assay, HTRF ADP detection, 30 min; in the data active means activity change below about -30%
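TRiC (40 or 20 nM final, by batch activity) in 30 mM Tris pH 7.4, 100 mM KCl, 5 mM MgCl2, 1 mM DTT was treated with compound at 76 uM single dose, then 10 uM ATP, 30 min at 37 °C. ADP was read by HTRF Transcreener.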
FUS suppressor – qHTS for Suppressors of FUS Proteinopathy: Primary screen using FUS-linked yeast assay | S. cerevisiae FUS-expressing, growth rescue, OD600, 24 h | AID 1347120, 2019 | Potency, µM (highest dose often 76.6 µM), actives largely listed as activators | 390,000 compounds, 0.24% hits; further: nearly all actives have a fitted effect of over 55% in size
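Galactose (2%) drives FUS expression in yeast precultured in raffinose; seeding density OD 0.005. Test compounds incubated 24hr at 30C and 99% humidity before absorbance at 600 nm was measured.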
Abeta rescue – qHTS for compounds that reverse cellular toxicity of Amyloid beta (A-beta) peptide in yeast: Primary Screen; 410,000 compounds, 0.063% hits; Potency, µM (series often up to 46.1 µM), most hits filed as activators; yeast expressing A-beta42, growth rescue, OD600, 48 h; response scale: 0% DMSO, 100% iron-clioquinol control; further: nearly all actives have a fitted effect of over 55% in size
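Yeast growth medium received pinned compounds, then yeast cells expressing toxic A-beta were added; plates incubated at 30 C for 48 hr. Growth read as absorbance at 600 nm, normalized to DMSO and equimolar FeCl3 plus clioquinol controls.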
TDP43 rescue – qHTS of TDP-43 Inhibitors; TDP-43 expressing yeast growth rescue, BacTiter-Glo, 24 h; Potency, µM (top dose mostly 46.1 µM), usual class: activators; 410,000 compounds, 1.8% hits; further: nearly all actives have a fitted effect of over 50% in size
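Cell-based yeast growth screen: TDP-43 expression induced in galactose, inoculum OD600=0.02 after raffinose pregrowth to mid-log. Read-out BacTiter-Glo luminescence at 24 hr, 30 deg C; inhibition of toxicity seen as signal increase.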
Of the large screens only hits and unclear results are named; the others gave an inactive call. Unless noted, the call rests on the fitted dose curve; in most records, active means well fitted curve in the direction sought with a large enough effect; inconclusive means small, poorly fitted or top-dose-only effect, or another doubt; inactive means no such curve, though single readings can be large; an effect the other way counts as inactive or inconclusive.

OC[C@@H]1CC[C@@H]2O[C@H](CCc3ccc(-c4ccc(F)cc4)cc3)[C@@H](n3cc(C4CC4)nn3)C[C@@H]2O1	none (no result: Mm-Cpn inhibitor, aSyn rescue, CCT chaperon mod, Abeta rescue, TDP43 rescue)
COC(=O)c1ccc(-c2c(-c3ccccc3)ncc3cc(F)ccc23)cc1	TDP43 rescue inconclusive
COc1ccccc1CNC1CCC12CCC(c1ccccc1)CC2 (stereo not given)	none (no result: Mm-Cpn inhibitor, aSyn rescue, CCT chaperon mod, Abeta rescue, TDP43 rescue)
C[C@@H]1CN([C@@H](C)CO)C(=O)Cc2cc(NC(=O)Nc3ccc(C(F)(F)F)cc3)ccc2O[C@@H]1CN(C)S(=O)(=O)c1ccc(Cl)cc1	FUS suppressor 18µM
Cc1ccccc1NC(=O)COc1ccccc1C(=O)Nc1ccccc1	none (no result: Mm-Cpn inhibitor, CCT chaperon mod, FUS suppressor, Abeta rescue, TDP43 rescue)
Nc1ccc(Br)c2c1C(=O)c1ccccc1C2=O	TDP43 rescue 6.3µM
COc1ccc(S(=O)(=O)n2nc(-c3ccco3)nc2NCc2ccc(N(C)C)cc2)cc1	FUS suppressor 32µM (no result: Mm-Cpn inhibitor, aSyn rescue, CCT chaperon mod)
CNCCN(C)c1nc(-c2cccs2)nc2ccccc12	none (no result: Mm-Cpn inhibitor, CCT chaperon mod, FUS suppressor, Abeta rescue, TDP43 rescue)
CC(C)(C)Cc1c(-c2ccc(Br)cc2)nc2ccc(Cl)cn12	TDP43 rescue inconclusive (no result: Mm-Cpn inhibitor)
CCn1c(CN2CCC(C)CC2)nc2cc(NC(=O)c3cccc([N+](=O)[O-])c3)ccc21	none (no result: Mm-Cpn inhibitor, aSyn rescue, CCT chaperon mod)
C[C@H]1C(c2ccc(F)cc2)=NN(c2ccccc2)[C@@H]1CO	Abeta rescue inconclusive, TDP43 rescue 18µM
O=C(OCC(=O)C12CC3CC(CC(C3)C1)C2)c1ccc(O)cc1	TDP43 rescue 11µM
CC1(Cc2ccc(Cl)cc2)C(=O)Nc2c(Cl)ccc(Cl)c21 (stereo not given)	aSyn rescue inconclusive (no result: Mm-Cpn inhibitor)
COc1cccc(C(=O)OCC(=O)c2ccc(Br)s2)c1OC	TDP43 rescue 1.8µM
CCc1ccc(NC(=O)Cn2c(SCc3ccc(C)cc3)nc3ccncc32)cc1	none (no result: Mm-Cpn inhibitor, CCT chaperon mod, FUS suppressor, Abeta rescue, TDP43 rescue)
COC(=O)c1ccc(CSc2nnc3ccc4ccccc4n23)cc1	TDP43 rescue 35µM (no result: Mm-Cpn inhibitor, aSyn rescue, CCT chaperon mod)
COc1ccc(NC(=O)c2ccccc2OCC(=O)Nc2ccc(Br)cc2)cc1	none (no result: Mm-Cpn inhibitor, CCT chaperon mod, FUS suppressor, Abeta rescue, TDP43 rescue)
CC(=O)N1c2cc(S(=O)(=O)Nc3c(C)n(C)n(-c4ccccc4)c3=O)c(Br)cc2CC1C (stereo not given)	none (no result: Mm-Cpn inhibitor, aSyn rescue, CCT chaperon mod, Abeta rescue, TDP43 rescue)
COc1ccc(CN(C(=O)c2ccc(-c3ccccc3)[nH]2)C(C(=O)NCC2CCCO2)c2ccc(C)o2)cc1 (stereo not given)	TDP43 rescue 11.2µM (no result: FUS suppressor)
CC(OC(=O)Cc1cccc(C(F)(F)F)c1)C(=O)Nc1ccc(Cl)cn1 (stereo not given)	Abeta rescue 5µM, TDP43 rescue inconclusive
O=C(COc1ccc(Cl)cc1Cl)OCC(=O)c1ccc[nH]1	none
CCC(C)[C@H](NC(=O)[C@H](CC(C)C)NC(=O)OC(C)(C)C)C(=O)N[C@@H](Cc1ccccc1)C(=O)OC (stereo not given in full)	none (no result: Mm-Cpn inhibitor, aSyn rescue, CCT chaperon mod, Abeta rescue, TDP43 rescue)
CSc1nc(N2CCOCC2)c2ccccc2n1	none
O=c1c2ccccc2nnn1Cc1cccc2ccccc12	Abeta rescue inconclusive, TDP43 rescue 13µM
COC(=O)c1cc(NC(=O)Cn2nc(-c3ccccc3)c3c(c2=O)CCCC3)cc(C(=O)OC)c1	none (no result: Mm-Cpn inhibitor, aSyn rescue, CCT chaperon mod)
CC(=O)Nc1ccc(Nc2ncnc3c2c(-c2ccccc2)cn3-c2ccc(C)c(Cl)c2)cc1	FUS suppressor inconclusive, TDP43 rescue 16µM (no result: Mm-Cpn inhibitor, aSyn rescue, CCT chaperon mod)
O=C(NCc1cccc(Br)c1)c1cc(-c2ccccc2)nn1CC1CC(c2cccc([N+](=O)[O-])c2)=NO1 (stereo not given)	FUS suppressor 32µM (no result: Mm-Cpn inhibitor)
COc1cccc(SCC2(O)CCN(C(=O)c3ccc(Cl)cc3)CC2)c1	Abeta rescue inconclusive, TDP43 rescue 22µM
